Screening results (PubChem)
In the library only some 13% were active in any assay of this set; here they are far more common.
USP30 block: inhibitors of human USP30 deubiquitinase; purified USP30, Ub-rhodamine cleavage fluorescence; 5.3% of 47,000 active; Q70CQ3; inhibition, % at 25 µM
Target sequence (Q70CQ3 whole entry, looked up): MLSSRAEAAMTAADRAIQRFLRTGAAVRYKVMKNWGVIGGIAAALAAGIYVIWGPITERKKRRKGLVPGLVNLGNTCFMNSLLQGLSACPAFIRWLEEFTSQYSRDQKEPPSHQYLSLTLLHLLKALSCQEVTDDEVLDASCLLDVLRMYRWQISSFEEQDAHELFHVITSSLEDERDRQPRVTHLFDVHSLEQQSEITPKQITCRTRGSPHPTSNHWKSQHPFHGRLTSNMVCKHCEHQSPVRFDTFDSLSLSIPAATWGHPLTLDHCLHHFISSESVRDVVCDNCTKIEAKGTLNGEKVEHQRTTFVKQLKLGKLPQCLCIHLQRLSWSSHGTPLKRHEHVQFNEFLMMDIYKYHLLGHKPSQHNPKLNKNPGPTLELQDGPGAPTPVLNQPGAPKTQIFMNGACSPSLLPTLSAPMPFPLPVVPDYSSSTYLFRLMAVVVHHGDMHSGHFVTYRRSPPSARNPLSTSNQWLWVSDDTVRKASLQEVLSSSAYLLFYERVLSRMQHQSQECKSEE
USP10 inh: human USP10 deubiquitinase inhibition; AID 1645856; inhibition, % at 20 µM; purified USP10, Ub-rhodamine fluorescence, 60 min; 1.1% of 47,000 active; Q14694
USP28 block: blocks human USP28 ubiquitin-rhodamine cleavage; purified USP28, Ub-rhodamine cleavage fluorescence, 30 min; 3% of 47,000 active; inhibition, % at 25 µM; Q96RU2
USP8 inh: human USP8 deubiquitinase inhibition. AID 1645853. inhibition, % at 20 µM. P40818. 4.2% of 47,000 active. purified USP8, Ub-rhodamine cleavage fluorescence, 30 min
USP7 inh: human USP7 deubiquitinase inhibition; Q93009; purified USP7, Ub-rhodamine cleavage fluorescence; inhibition, % at 20 µM; 0.3% of 47,000 active
USP17 inh: human USP17-like deubiquitinase inhibition | A8MUK1 | purified USP17, Ub-rhodamine cleavage fluorescence, 3 h | inhibition, % at 50 µM | 6.5% of 47,000 active | AID 1645855
A number is an active result. No stated cut-off is given here; in the data, active means inhibition above about 30%; inactive means the rest.

Screening CCCn1nnc2cc(-c3noc(CNC(=O)c4cccs4)n3)ccc21 returned USP30 block inactive, USP10 inh inactive, USP28 block inactive, USP8 inh inactive, USP7 inh inactive and USP17 inh 33.
For COc1cccc(C(=O)NCc2csc(-c3ccccc3)n2)c1 the results were USP30 block inactive, USP10 inh inactive, USP28 block inactive, USP8 inh inactive, USP7 inh inactive and USP17 inh inactive.
COc1ccc(CN(CC(=O)NC2CCCCC2)C(=O)CCC(=O)Nc2ccccn2)cc1 was read as USP30 block 48, USP10 inh inactive, USP28 block inactive, USP8 inh inactive, USP7 inh inactive and USP17 inh inactive.
Screening Cc1ccc(C(=O)N2CCN(C3CCN(Cc4ccc5nonc5c4)CC3)C(=O)C2)s1 returned USP30 block inactive, USP10 inh inactive, USP28 block inactive, USP8 inh inactive, USP7 inh inactive and USP17 inh inactive.
Screening c1cncc(-c2cnc3sc(NCc4ccc5c(c4)OCO5)nn23)c1 returned USP30 block 101, USP10 inh 30, USP28 block 87, USP8 inh 37, USP7 inh inactive and USP17 inh 61.
Screening O=C(Nc1nnc(C2CC2)s1)c1ccc(OCC2CCCO2)cc1 (centres undefined) returned USP30 block inactive, USP10 inh inactive, USP28 block inactive, USP8 inh inactive, USP7 inh inactive and USP17 inh 64.
`O=C(CCCCn1c(=O)c2ccccc2n(CC(=O)NCCC2=CCCCC2)c1=O)NCc1ccc2c(c1)OCO2` gave USP10 inh inactive, USP8 inh inactive, USP7 inh inactive and USP17 inh 32.7.
For Cn1cc(C(=O)N2CCN(c3ccc(F)cc3)CC2)nn1 the results were USP30 block inactive, USP10 inh inactive, USP28 block inactive, USP8 inh inactive, USP7 inh inactive and USP17 inh inactive.
`O=C(COc1ccc(Cl)cc1)Nc1onc2c1CCCC2` gave USP30 block 56, USP10 inh inactive, USP28 block inactive, USP8 inh inactive, USP7 inh inactive and USP17 inh 50.
Cc1cc(C)cc(-n2cnc3cc(C(=O)NCCC4=CCCCC4)ccc32)c1 was read as USP30 block inactive, USP10 inh inactive, USP28 block 63.5, USP8 inh inactive, USP7 inh inactive and USP17 inh inactive.
For C#CCNC(=O)C1(Cc2ccccc2-c2cccnc2)CCOCC1 the results were USP30 block inactive, USP10 inh inactive, USP28 block inactive, USP8 inh inactive, USP7 inh inactive and USP17 inh inactive.
For CCCCOc1ccc(C(=O)NC2(c3nc(-c4cccnc4)no3)CCCCC2)cc1 the results were USP30 block 32.4, USP10 inh inactive, USP28 block inactive, USP8 inh inactive, USP7 inh inactive and USP17 inh inactive.
CC(=O)N1CCN(Cc2nc(-c3ccc(N4CCCCC4)nc3)no2)CC1 was read as USP30 block inactive, USP10 inh inactive, USP28 block inactive, USP8 inh inactive, USP7 inh inactive and USP17 inh inactive.
O=C(COC(=O)c1ccc2ncsc2c1)Nc1ccccc1F was read as USP30 block inactive, USP10 inh inactive, USP28 block inactive, USP8 inh inactive, USP7 inh inactive and USP17 inh 61.
Screening CCOC(=O)c1cc2c(ccn2C)n1CC(=O)N1CCN(C(=O)c2ccco2)CC1 returned USP30 block inactive, USP10 inh inactive, USP28 block inactive, USP8 inh 37, USP7 inh inactive and USP17 inh inactive.
Screening CC(OC(=O)c1c2c(nc3ccccc13)CCC(C(C)(C)C)C2)C(=O)Nc1cccc([N+](=O)[O-])c1 (centres undefined) returned USP30 block inactive, USP10 inh inactive, USP28 block inactive, USP8 inh inactive, USP7 inh inactive and USP17 inh inactive.
Cc1c(C(=O)NCC2CCCCC2)nnn1-c1cccc2c1CCN(C)C2 was read as USP30 block inactive, USP10 inh inactive, USP28 block inactive, USP8 inh inactive, USP7 inh inactive and USP17 inh inactive.
Screening CNc1nc2c(c(=O)n1-c1ccccc1)CN(C(=O)c1ccccc1)CC2 returned USP30 block inactive, USP10 inh inactive, USP28 block inactive, USP8 inh inactive, USP7 inh inactive and USP17 inh inactive.
For CN1C(=O)COc2ccccc2C/C=C/C[C@@H]2[C@H]1CCCN2C(=O)CC1CCOCC1 the results were USP30 block inactive, USP10 inh inactive, USP28 block inactive, USP8 inh inactive, USP7 inh inactive and USP17 inh inactive.
O=C(NCCN1CCN(C(=O)c2c(F)cccc2F)CC1)C(=O)Nc1ccc(F)cc1 was read as USP30 block inactive, USP10 inh inactive, USP28 block inactive, USP8 inh inactive, USP7 inh inactive and USP17 inh inactive.
COc1cc2cc3c(c(O)c2c(O)c1-c1c(OC)cc2cc4c(c(O)c2c1O)C(=O)OC1CC(C)OC41)C(=O)OC1CC(C)OC31 (centres undefined) was read as USP30 block inactive, USP10 inh inactive, USP28 block inactive, USP8 inh 58, USP7 inh inactive and USP17 inh 61.
`CN1C(=O)COc2ccccc2CCCC[C@@H]2[C@H]1CCCN2C(=O)c1n[nH]c2c1CCC2` gave USP30 block 31, USP10 inh inactive, USP28 block inactive, USP8 inh inactive, USP7 inh inactive and USP17 inh inactive.
`CC(=O)Nc1ccc(C(=O)Nc2cccc(-c3noc(C)n3)c2)cc1` gave USP10 inh inactive, USP8 inh inactive, USP7 inh inactive and USP17 inh 48.
CCc1ccc(NC(=O)Cn2c(=O)n(C)c(=O)c3nscc32)cc1 was read as USP30 block inactive, USP10 inh inactive, USP28 block inactive, USP8 inh inactive, USP7 inh inactive and USP17 inh 38.9.
COc1cccc(CNC(=O)CCC2=NS(=O)(=O)c3ccccc3N2)c1 was read as USP30 block inactive, USP10 inh inactive, USP28 block inactive, USP8 inh inactive, USP7 inh inactive and USP17 inh inactive.
For CCc1ccc(N2CC(C(=O)OCc3cc(=O)oc4c(C)c(C)ccc34)CC2=O)cc1 (centres undefined) the results were USP30 block 45, USP10 inh inactive, USP28 block inactive, USP8 inh inactive, USP7 inh inactive and USP17 inh 31.
`COc1ccc(NC(=O)O[C@@H]2CO[C@H]3[C@@H]2OC[C@@H]3Nc2nccc(-c3ccccc3)n2)cc1` gave USP30 block inactive, USP10 inh inactive, USP28 block inactive, USP8 inh inactive, USP7 inh inactive and USP17 inh inactive.
`COc1ccc(C(=O)Nc2ccc(-c3nc4ncccc4o3)cc2)cc1Br` gave USP30 block inactive, USP10 inh inactive, USP28 block inactive, USP8 inh inactive, USP7 inh inactive and USP17 inh 32.
